Ins promoter up = insulin promoter activators in MIN6 cells, imaging, high-content screening, mouse beta cells; MIN6 insulin promoter-GFP reporter; active compounds read high; 190,000 compounds, 0.3% hits; z-score at 5 µM;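 active = z-score above 3 at 5 µM with at least 500 cells counted in the well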
INS promoter inh = inhibitors of insulin promoter-driven GFP, primary screen, imaging, TRM-6 cells (human fetal islet line), eGFP reporter, cell count. inhibition, % at 2 µM. reporter expression induced with tamoxifen. 130,000 compounds, 0.9% hits. AID 1273, 2008;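 active = inhibition above the mean plus 3 SD, with well images judged a real hit on visual review, cut at about 60% in these data, passing the limit was not always enough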
Lmaj promast = Leishmania major promastigote growth inhibition, primary screen. Leishmania major promastigotes, resazurin fluorescence viability. inhibition, % at 10 µM. 200,000 compounds, 9% hits. AID 1063, 2008; in the data active = inhibition above about 50%;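 note: promastigotes grown with compound for 44 hours at 28 °C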
ROMK primary = ROMK potassium channel modulators, primary screen, cell-based, thallium flux, MLSMR library; B-score at 10 µM; ATP-sensitive inward rectifier potassium channel 1 (Homo sapiens), P48048; AID 1918, 2009; 130,000 compounds, 2% hits; Tet-inducible ROMK, thallium flux fluorescence; actives lie on both sides;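 active = signal ratio slope over the read window, or its plate-corrected B-score, at least 3 SD from the plate mean, either direction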;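 note: B-score of the F/F0 ratio slope over 7 to 12 s after thallium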
Target sequence (P48048 whole entry, looked up): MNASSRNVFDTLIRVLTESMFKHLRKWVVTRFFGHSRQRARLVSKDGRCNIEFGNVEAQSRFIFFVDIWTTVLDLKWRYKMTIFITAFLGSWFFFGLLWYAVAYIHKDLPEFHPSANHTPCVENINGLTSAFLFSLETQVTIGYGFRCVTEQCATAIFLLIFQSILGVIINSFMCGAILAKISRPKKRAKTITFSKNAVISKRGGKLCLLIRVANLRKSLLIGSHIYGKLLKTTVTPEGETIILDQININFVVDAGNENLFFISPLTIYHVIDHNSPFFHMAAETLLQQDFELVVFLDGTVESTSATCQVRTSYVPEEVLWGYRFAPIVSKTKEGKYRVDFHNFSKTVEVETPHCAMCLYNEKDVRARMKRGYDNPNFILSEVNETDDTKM
WT yeast gro inh = growth inhibition of WT strain, primary screen, mitochondrial fusion inhibitor project, WT and mutant strains, chemical genetic | mitochondrial fusion phenotypic screen | inhibition, % at 10 µM | 190,000 compounds, 2.1% hits | AID 1362, 2008; in the data active = inhibition above about 58%; tested in S. cerevisiae
Cl transport mod = KCC2 cotransporter modulators, thallium flux, primary screen, cell-based, HEK293 KCC2, FluoZin-2 fluorescence, MLSMR; B-score of Tl+ flux slope (higher = more flux/activation; lower = inhibition) at 10 µM; KCC2 cells, thallium flux FluoZin-2 fluorescence; 190,000 compounds, 2.2% hits;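 active = thallium flux slope and its plate-corrected score both differing from the plate sample mean at a set confidence after two filtering rounds, in either direction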;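 note: slope of fluorescence scaled to starting intensity during 10 to 20 s after thallium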
* marks the source's active call; other numbers are inactive results; u = inconclusive; x = no result shown. An excerpt weighted towards active compounds, which were near 12% of everything screened.

SMILES	Ins promoter up	INS promoter inh	Lmaj promast	ROMK primary	WT yeast gro inh	Cl transport mod
Cc1cc(C)nc(NC2=NC3CCCCC3N2)n1 (stereo not given)	0.39	31.2	64.2*	0.0109	-5.6	-0.784
CC(C)[C@H](Nc1ccc(S(=O)(=O)N2CCOCC2)cc1[N+](=O)[O-])C(=O)OCC(=O)N(C(C)C)C(C)C	0.21	17.2	81.7*	-0.96	-1.9	0.133
CCCSc1nc(N2CCCC2)c2c(c1C#N)CC(C)(C)OC2	x	42.9	-1.9	-0.424	9.2	-0.517
O=C(CSC1=NCCS1)NC1CCCC1	0.32	-50.0	2.5	x	4.7	0.822
COc1ccccc1N1C(=O)c2cccc3c(C(=O)O)ccc(c23)C1=O	-0.07	-12.9	-2.4	0.043	3.5	0.0583
CCOc1ccc(N2C(=O)CC(Sc3nc(-c4cccs4)cc(C(F)(F)F)c3C#N)C2=O)cc1 (stereo not given)	x	-18.9	55.4*	x	-42.7	-0.321
Cc1nc2ccccc2cc1C(=O)Nc1ccccc1Cl	-1.38	-40.0	9.8	0.318	-20.8	0.111
Cc1cc(S(=O)(=O)NCC(C)C)ccc1OCC(=O)N1CCOCC1	x	-50.0	-5.1	x	-2.6	-0.386
COC(=O)c1nc(NC(=O)c2ccccc2Cl)n[nH]1	x	1.8	-5.3	-0.0407	-0.1	-0.345
O=C(O)COc1ccc(/C=N/Nc2nc(Nc3ccccc3)nc(N3CCCCC3)n2)cc1	-0.1	28.6	-5.9	x	-1.9	0.00907
O=C(/C=C/c1ccc(Cl)cc1)NCc1ccco1	-0.01	-26.9	51.0*	-1.55	-3.1	-0.783
O=C(CCSc1ccccc1)NCCN1CCOCC1	0.65	-3.9	-7.0	x	13.2	0.0365
CC(C)(C)c1[nH]nc2c1C(C1C=CCCC1)C(C#N)=C(N)O2 (stereo not given)	-0.61	44.4	83.4*	-0.18	6.7	-0.463
O=C(COc1ccc2ccccc2c1Br)NNC(=O)Nc1ccccc1	-0.34	x	-12.3	-0.652	-10.4	x
O=C(CN1C(=O)c2cccc3cccc1c23)NCc1ccncc1	0.11	0.0	-2.5	x	x	0.926
COCCN(C(=S)Nc1ccc(C)c(C)c1)C(C)c1ccco1 (stereo not given)	-0.31	-20.0	27.3	-0.205	60.0*	-1.44
COc1ccc(CCNC(=O)CCC(=O)Nc2nnc(C(C)C)s2)cc1OC	0.37	-31.0	60.3*	0.962	-7.4	0.809
C=CCNC(=O)c1oc2ccc(S(=O)(=O)N(CC)CC)cc2c1C	-0.23	x	98.5*	-0.00977	-5.7	1.46
CSc1ccc(-c2cccc([N+](=O)[O-])c2)nn1	-0.76	54.3	7.3	0.139	-1.7	0.567
CC(c1ccccc1F)n1cc(C(=O)NCCc2ccco2)nn1 (stereo not given)	-0.8	x	-6.0	0.279	8.4	x
CSc1ccc(NC(=O)NCc2ccccc2)cc1	-0.1	x	x	x	x	0.589
O=C(C1CCCO1)N1CCN(C(c2ccccc2)c2ccccc2)CC1 (stereo not given)	0.63	-3.9	96.4*	x	-3.4	-0.191
O=C(Nc1ccc(Cl)cc1)C(c1ccccc1)N1CCOCC1 (stereo not given)	-0.05	-20.9	1.5	0.192	7.0	-0.00552
O=C(C1CCN(Cc2ccc(Cl)cc2)CC1)N1CCN(C(c2ccccc2)c2ccccc2)CC1	0.68	x	87.5*	x	56.1	0.471
Cc1nn(-c2ccccc2)c(Cl)c1/C=C/C(=O)c1ccccc1	-0.62	8.1	69.2*	0.0993	56.5	-0.821
SMILES	Ins promoter up	INS promoter inh	Lmaj promast	ROMK primary	WT yeast gro inh	Cl transport mod
CC1=Nc2ccccc2/C1=C/c1sc(=S)n(-c2cccc(C(=O)O)c2)c1O	3.2*	x	-4.8	-4.57*	7.0	-3.91*
CC(=O)N1c2ccc(Cl)cc2C2C=CCC2C1c1cccc2ccccc12 (stereo not given)	x	-13.3	22.3	x	4.8	-0.259
CC1CN(C2CCN(C(=O)c3cccc(Cl)c3)CC2)CC(C)O1 (stereo not given)	x	-20.0	91.0*	x	5.2	x
Cc1ccnc(NS(=O)(=O)c2ccc(NC(=O)c3ccc(C)o3)cc2)n1	x	-250.0	-8.7	-0.0421	4.5	0.0476
O=C1/C(=C/c2ccccc2)Oc2cc(OC(=O)N3CCOCC3)ccc21	0.07	-86.1	73.6*	-0.631	-4.3	-1.62
N#C/C(=C/c1ccccc1[N+](=O)[O-])c1nnc2n1CCCCC2	-0.06	31.2	7.7	-0.0234	0.9	0.057
COc1ccc(C2CC(c3cccc(Cl)c3)n3nc(N)nc3N2)cc1 (stereo not given)	-0.68	20.0	62.5*	x	11.9	0.802
COc1ccccc1/C=C(/C(=O)OCC(=O)NCc1ccccc1)c1ccccc1	-0.14	-32.1	62.0*	x	36.9	-0.858
CCS(=O)(=O)c1ccc2oc(SCC(=O)NC3CCCC(C)C3C)nc2c1 (stereo not given)	4.28*	-92.9	8.5	0.0473	-25.8	-3.71
CC1(C)Cc2cccc(OCC(=O)Nc3ccc(OCC(N)=O)cc3)c2O1	-0.25	-58.3	-7.9	1.31	-6.1	-1.68
O=C1c2cccc3c([N+](=O)[O-])c(O)cc(c23)C(=O)N1Nc1ccccc1	x	x	-5.5	-0.54	11.9	-1.55
CCCCC1=CC2=CC(=O)C(C)(OC(=O)CC)C(=O)C2=CN1CCCCO (stereo not given)	1.22	x	x	x	x	0.467
COc1cc(OC)c(C#N)c(S(=O)Cc2ccccc2)c1 (stereo not given)	x	16.2	-4.3	0.755	x	-0.614
COC(=O)c1c(NC(=O)c2ccccc2[N+](=O)[O-])sc2c1CC(C)(C)NC2(C)C	0.1	-23.1	95.9*	-0.229	16.3	-0.694
C#CC[N+](C)(C)CCCCCCCCCCCC	u	17.5	100.4*	x	78.2*	-0.515
CN(Cc1ccccc1)c1nc2c(c(=O)[nH]c(=O)n2C)n1Cc1ccccc1Cl	0.47	22.7	70.4*	x	10.3	0.861
CCCN(CCC)c1nc(C#N)nc(N(CCC)CCC)n1	-0.73	46.7	7.5	x	33.4	0.0184
Cc1cc(O)ccc1N1C(=O)c2cccc3cc([N+](=O)[O-])cc(c23)C1=O	0.56	-44.4	87.8*	0.672	-1.5	-0.587
CCn1c2ccccc2c2nc3cc(OC)c(OC)cc3nc21	-0.57	x	73.3*	x	-15.4	x
O=C(CC(SCCO)c1ccc(F)cc1)c1ccco1 (stereo not given)	2.84	22.6	83.7*	x	3.7	0.0802
CCCCn1c(O)c(/C=C/C=C/C=Nc2ccccc2)sc1=S	4.72*	-225.0	32.7	0.0217	-1.4	-0.138
CC(=O)Nc1nc(-c2ccccc2)nc(-c2ccccc2OC(C)=O)n1	-1.33	-6.1	5.6	-0.229	37.3	-2.64
COC(=O)CN1C(=O)Nc2ccc(Br)cc2C1c1ccccc1Cl (stereo not given)	0.11	53.9	33.7	x	-1.6	x

Compound activity from PubChem BioAssay.
